# Only some compounds are listed: those with a hit (about 2.4% of all), similar ones and a draw of the others.
# Pol beta inh – qHTS Assay for Inhibitors of DNA Polymerase Beta; Potency, µM (doses to about 114 µM), inactives show top-dose activity change, negative = inhibition, hits mostly inhibitors; 1.3% of 340,000 active; Pol beta primer extension/strand displacement, fluorescence kinetic; AID 485314, 2010; further: on the % scale 0 is the no-effect control and ±100 the full control effect
#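 Preincubation: enzyme (10 nM) with compound, 15 min, RT. Reaction: substrate added to 50 nM final. Reads: 0 and 10 min. Analysis: normalized, Hill fit.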
# Pol kappa inh – qHTS for Inhibitors of Polymerase Kappa; Potency, µM (highest dose often 107 µM), for the others: at the top dose activity, negative = inhibition, hits mostly inhibitors; DNA polymerase kappa (Homo sapiens), Q9UBT6; purified Pol kappa, fluorescent DNA synthesis assay, 10 min; 0.53% of 400,000 active; further: on the % scale 0 is the no-effect control and ±100 the full control effect
#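 Enzyme at 10 nM met test compounds for 15 min at room temperature. Substrate addition (50 nM final) began the reaction, which was monitored by fluorescence at 0 and 10 min.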
# FEN1 inh – qHTS Assay for the Inhibitors of Human Flap endonuclease 1 (FEN1); P39748; Recombinant FEN1 flap cleavage, fluorescence, 15 min; Potency, µM (series often up to 114 µM), for inactives: at the top dose activity change, negative = inhibition, usual class: inhibitors; 0.35% of 390,000 active; further: on the % scale 0 is the no-effect control and ±100 the full control effect; nearly all actives have a fitted effect of over 65% in size
#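 With each library titrated from low to high concentration, compounds met 10 nM FEN1 for 15 min at room temperature before 50 nM substrate was added; readings at 0 and 15 min fed four-parameter Hill curve fits.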
# POLH inh – qHTS for Inhibitors of Polymerase Eta | 1.2% of 390,000 active | Potency, µM (top dose mostly 114 µM), for the others: at the highest dose activity change, negative = inhibition, actives largely listed as inhibitors | recombinant Pol eta, fluorescent DNA replication assay | DNA polymerase eta (Homo sapiens), Q9Y253 | AID 588591, 2011; further: on the % scale 0 is the no-effect control and ±100 the full control effect
#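 Fluorescent replication assay: 50 nM final substrate added after a 15 min room-temperature compound preincubation with 10 nM enzyme. Signal taken at 0 min and again at 10 min.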
# TDP1 inh – qHTS Assay for Inhibitors of Tyrosyl-DNA Phosphodiesterase (TDP1) | Tyrosyl-DNA phosphodiesterase 1 (Homo sapiens), Q9NUW8 | recombinant TDP1, AlphaScreen DNA substrate cleavage | Potency, µM (titrated, usually from 130 µM), without a hit: at the highest dose activity change, negative = inhibition, usual class: inhibitors | 0.28% of 350,000 active; further: on the % scale 0 is the no-effect control and ±100 the full control effect; nearly all actives have a fitted effect of over 40% in size
# Target sequence (Q9NUW8 whole entry, looked up): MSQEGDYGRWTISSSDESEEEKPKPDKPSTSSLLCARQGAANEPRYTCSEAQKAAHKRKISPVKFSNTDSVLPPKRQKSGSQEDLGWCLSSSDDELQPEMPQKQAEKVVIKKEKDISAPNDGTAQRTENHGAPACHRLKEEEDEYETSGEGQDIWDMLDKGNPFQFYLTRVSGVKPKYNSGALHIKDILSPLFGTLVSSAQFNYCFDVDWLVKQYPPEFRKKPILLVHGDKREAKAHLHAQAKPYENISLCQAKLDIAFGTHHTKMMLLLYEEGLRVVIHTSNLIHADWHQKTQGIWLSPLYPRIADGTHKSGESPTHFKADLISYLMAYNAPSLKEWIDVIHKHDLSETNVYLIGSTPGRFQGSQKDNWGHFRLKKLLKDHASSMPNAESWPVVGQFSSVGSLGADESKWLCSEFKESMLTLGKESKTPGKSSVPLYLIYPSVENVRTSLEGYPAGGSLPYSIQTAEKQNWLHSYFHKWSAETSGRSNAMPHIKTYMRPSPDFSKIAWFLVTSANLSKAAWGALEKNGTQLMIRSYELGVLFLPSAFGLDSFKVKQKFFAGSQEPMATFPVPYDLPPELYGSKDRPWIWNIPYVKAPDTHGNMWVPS
#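 Enzyme-compound mixtures sat 15 min at room temperature, followed by a 5 min reaction with 15 nM final substrate and 10 min with AlphaScreen beads. Recombinant human Tdp1 was used at 1 nM final.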
# POLI inh – qHTS for Inhibitors of Polymerase Iota. DNA polymerase iota (Homo sapiens), Q9UNA4. Pol iota fluorescent replication assay, 10 min. Potency, µM (titrated, usually from 115 µM), for inactives: at the top dose activity, negative = inhibition, hits mostly inhibitors. 1% of 390,000 active
#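 Pol iota at 10 nM preincubated 15 min with compounds at room temperature; reaction started with fluorescent substrate, 50 nM final. Fluorescence read kinetically at 0 and 10 min; buffer-only wells as negative control.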
# Starred values were filed as active, the others as inactive; u = inconclusive; x = not tested or not shown; [ ] = another dose, or the depositor's remark. The call rests on the fitted dose curve; in most records, active means well fitted curve in the direction sought with a large enough effect; inconclusive means small, poorly fitted or top-dose-only effect, or another doubt; inactive means no such curve, though single readings can be large; an effect the other way counts as inactive or inconclusive. Potency means the concentration at half of the fitted maximal effect.
SMILES,Pol beta inh,Pol kappa inh,FEN1 inh,POLH inh,TDP1 inh,POLI inh
N#C/C(=C/c1ccc(-c2cc(C(=O)O)cc(C(=O)O)c2)o1)c1nc2ccccc2s1,20µM*,x,x,x,x,x
COc1cc(/C=C2\SC(=S)N(c3cccnc3)C2=O)ccc1O,u,u,-25%,4%,x,u
COc1ccc(-c2ccc(C(c3c(C)[nH][nH]c3=O)c3c(C)[nH][nH]c3=O)o2)c([N+](=O)[O-])c1,u,-17%,-20%,-17%,7%,11µM*
Cc1cc2c(c(=O)n1Cc1ccccc1)C1O[C@](c3ccsc3)(Cc3ccccc31)O2,5%[22.9 µM],x,x,x,x,x
CC1=Nc2ccccc2/C1=C/c1sc(=S)n(-c2cccc(C(=O)O)c2)c1O,-22%,u,u,35µM*,-1%,u
CCOC(=O)N1CCN(/[N+]([O-])=N/Oc2ccc(C(F)(F)F)cc2[N+](=O)[O-])CC1,x,3%,4%,x,x,12%
CC1(C)Cc2c(C#N)c(NCc3ccco3)nc(-c3ccco3)c2CO1,u,-45%,9%,14µM*,-4%,u
COc1cccc(C2Nc3ccccc3C(=O)N2O)c1O (configuration not stated),0%,-5%,-8%,-1%,5%,22%
CC(C)c1nnc(NC(=O)Cc2cccs2)s1,12%,-3%,-2%,-13%,0%,-14%
CCc1ccc2occ(CC(=O)Nc3sc4c(c3C(=O)OC)CCC4)c2c1,-23%,-3%,4%,-20%,9%,15%
O=C(NCc1ccccc1)c1cccc(Br)n1,2%,-4%,-13%,-3%,0%,79µM*
CCc1ccccc1N(C)C,x,12%,8%,x,x,26%
Cc1ccc(/C=c2/sc3nnc(-c4ccccc4Cl)n3c2=O)o1,40µM*,-29%,-9%,14µM*,-2%,u
Cc1cnc2c(C)cccc2c1/C=C/c1ccc(N(C)C)cc1,x,-11%,-27%,x,x,1%
O=C(COc1ncnc2sccc12)N1CCc2ccccc2C1,0%,-2%,0%,-6%,4%,29%
COC(=O)C(CC(C)C)NC(=O)CSc1nc(-c2ccccc2)c(C#N)c(=O)[nH]1 (configuration not stated),-6%,-5%,-4%,14%,1%,3%
N#C/C(=C\c1ccc(-c2ccc(C(=O)O)cc2)o1)C(=O)NCC1CCCO1 (configuration not stated),16µM*,u,-15%,13µM*,56µM*,u
CCCn1c(=O)c2ccccc2n2c(SCCNCCO)nnc12,0.16µM*,-6%,16%,-17%,x,-25%
Cc1ccc2nc(-c3ccc(C)c(NC(=O)COc4ccccc4Cl)c3)oc2c1,x,12%,2%,x,x,29%
COc1cccc(/C=N/NC(=O)c2c(C)nc3ccc(Br)cn23)c1O,79µM*,-10%,-6%,9%,56µM*,u
O=C(O)Cc1ccc(NC(=O)COc2ccc3ccccc3c2)cc1,-26%,-9%,2%,1%,2%,11%
Cc1ccc(NC(=O)CSCn2nnc3c(=O)[nH]c(Cc4ccc(F)cc4)nc32)c(C)c1,u,u,-9%,-1%,u,u
Cc1cc(NC2CCCCC2)nc(-n2nc(C)cc2C)n1,x,1%[60.1 µM],x,x,x,x
O=C1c2ccccc2CCC1CNCCc1ccc(O)cc1 (configuration not stated),x,-2%[19.4 µM],x,x,4%,x
NC(=O)COC(=O)c1ccccc1OCC(=O)Nc1ccc(Br)cc1,x,8%,1%,x,x,-27%
SMILES,Pol beta inh,Pol kappa inh,FEN1 inh,POLH inh,TDP1 inh,POLI inh
O=C(NNC(=O)c1cc2cc(Br)ccc2oc1=O)c1ccc(O)cc1O,-83%,u,-13%,-19%,25µM*,u
CCOCCCNCc1ccc(OC)cc1,1%,-6%,-7%,-11%,-8%,9%
C=C1C=C(C(F)F)n2ncc(C(=O)N3CCCCC3)c2N1,x,-23%,12%,x,x,-4%
C=CC#CC[N+]1(CC#Cc2ccccc2)CCOCC1,4%,u,18µM*,35µM*,5%,u
CCOc1ccc(OCC)c(Nc2nc3ccc(C(=O)c4ccccc4)cc3n3cnnc23)c1,17%,0%,18%,20%,0%,-24%
CCCn1c(N)c(N(CCOC)C(=O)c2cc(-c3ccco3)nc3ccccc23)c(=O)[nH]c1=O,45µM*,-38%,-10%,u,-17%,56µM*
CC(=O)NN1C(=O)/C(=C\c2ccc(Br)o2)SC1=S,28µM*,u,-14%,25µM*,-5%,u
O=C(CSc1nc(O)cc(=O)n1-c1ccccc1)NCc1ccccc1,3%,-26%,-3%,-5%,-3%,40µM*
COc1cc(C2c3c(oc4ccccc4c3=O)C(=O)N2c2nccs2)ccc1O (configuration not stated),-22%,-6%,-17%,79µM*,x,3%
N/C(=N\N=C\c1ccnc2ccccc12)SC1CC(=O)N(c2ccc(Br)cc2)C1=O (configuration not stated),u,-5%,1%,25µM*,3%,3%
Cc1ccc(-n2c(-c3ccc(Br)cc3)c[n+]3c2CCc2ccc4cccnc4c2-3)cc1,50µM*,-1%,u,-9%,6%,-3%[58.9 µM]
CN(C)c1ccc(N=Nc2ccccc2C(=O)O)cc1,x,-19%,-5%,x,x,-3%
CC1=NN(c2ccccc2)C(=O)/C1=C\C=C\c1ccccc1,u,-16%,u,79µM*,11%,u

# Bioassay records (PubChem)
